Results from the supplement of paper PMC6555819.

Tests used:
Experiment in all cases: PBM binding z-score (relative to random genomic background probes); higher = stronger binding; sequences stand for … in GC…GCGATTGACAGCGTAGAATGAAGG
[1] = tested on: RARb homodimer (NR concentration 270 nM)
Procedure, shortened: (§1)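 Antibodies against each partner of ligand-free nuclear receptor dimers (one per run) detected binding on custom Agilent 4×180K protein-binding microarrays after 1 h incubation. The double-stranded probes had 34-nt variable regions carrying direct-repeat seeds, single-nucleotide variants, half-site ablations and random human genomic background sequences. Binding z-scores, from regression-normalized fluorescence, use the random background probes as reference.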

[2] = tested on: RARg:RXRa (NR concentration 270 nM, RXRa partner concentration 90 nM)
Procedure, shortened: as §1

[3] = tested on: RARg homodimer (NR concentration 270 nM)
Procedure, shortened: as §1

[4] = tested on: RXRa DBDmut IVT, anti-RXR (DBD mutation: RXRa K156A/R161A, NR concentration 90 nM)
Procedure, shortened: as §1

[5] = tested on: RXRa homodimer (NR concentration 180 nM)
Procedure, shortened: as §1

[6] = tested on: THRa:RXRa (NR concentration 90 nM, RXRa partner concentration 90 nM)
Procedure, shortened: as §1

[7] = tested on: THRa homodimer (NR concentration 90 nM)
Procedure, shortened: as §1

[8] = tested on: VDR homodimer (NR concentration 270 nM)
Procedure, shortened: as §1

Sequence	PBM binding z-score [1]	PBM binding z-score [2]	PBM binding z-score [3]	PBM binding z-score [4]	PBM binding z-score [5]	PBM binding z-score [6]	PBM binding z-score [7]	PBM binding z-score [8]
CTCGAAAGGTCGGTTAAGGTGAGTATACGGATAA	2.84	2.94	3.26	0.811	2.41	4.88	2.1	0.781
TCTATTAGTTGGTTAGGGCAACCGAAACAGCGGA	0.686	0.47	0.667	0.779	0.412	0.638	0.431	0.587
CCAAACAGGTGAAAGGTAACTCAGTCTGGTACGC	0.802	1.11	0.696	0.223	1.99	0.954	0.0389	0.206
CGTCCAAGGTCAAAGATCAGTGAAGAGATGACGG	3.86	6.12	6.48	3.73	6.79	3.85	1.87	2.6
CAAACTAGGTCACCGCAAGGTCAAAGTCCGCATG	5.35	8.07	7.32	2.61	6.15	4.68	4.38	4.3
CGTCCAAGGCCAGAGAGGTCAGTGAATGCCGAGT	4.2	3.05	4.27	1.06	2.22	2.77	0.817	2.55
CGATCGAGGGCATGAGTTGATAGCAAATGCCGAT	0.615	1.06	1.18	1.75	0.725	1.04	-0.645	1.5
CGTCCATGGTCATAGGAGGTCAGTGAAGACAGAT	3.47	2.87	2.8	0.0145	2.18	3.83	0.621	1.16
TCTAGTTGGTCACGGAGGTCACACAAGACGGGTA	4.03	4.88	4.81	1.22	4.67	3.75	2.37	3.03
CGAACTAGGTCATTGACAGGACAGTTAATAGTAA	2.42	4.65	4.41	2.52	2.86	2.77	0.893	1.27
CCAACTAGGTCACAGAGGTCAAAGTCCGTGCGTA	5.91	7.44	8.06	3.39	7.77	4.66	3.24	6.85
GCTCGGCGGACAAGGTCAGAGCTTTGTCCGTAGA	2.47	2.59	2.54	-0.314	2.11	2.25	0.553	0.0541
GCAATTAGTTGAAAGGGCAACCGAATGATTCTCG	2	1.14	1.24	0.685	1.25	0.471	-0.13	0.159
GGAGACAGGTGAAACGCAGGTAACTCAGGGTGGC	0.55	1.11	0.252	-0.648	0.638	1.48	0.0199	-0.609
TAGCCTAGGTCATTCAGGTGCCAGTATAGAAAGC	2.67	4.44	3.98	1.73	2.97	3.13	1.06	1.66
ATACCAAGGGGATCGTGAGGTCGTTGATACTAAC	1.03	0.522	0.278	0.533	0.933	2.89	1.66	2.27
GATCCAGGGTCAAGGCCAGAGTACGCGTATTGAT	3.61	5.58	5.08	2.45	6.11	3.65	1.11	2.04
ACTATTAGTTGAGACGAGGGCTACCGATAGGTTG	-0.26	0.564	0.518	0.406	0.235	0.224	-0.838	-0.209
AGAATGAGGTTATAAGTAGATCAGGGAAGAAAGT	0.89	1.35	0.794	1.41	2.12	2.1	0.689	1.09
ATCTCTAGTTAAAGTTCAGTGAAAGATCGATAGA	2.53	1.88	2.04	1.84	1.22	0.988	0.202	2.47
AGTCAAAGTTCCGGACGAGGTAACGTAAAGCACG	0.173	0.181	0.277	-0.303	0.201	1.62	0.886	-0.0573
ACAAACAGGTGATGAAGGTAACTCAGGCTATCAT	0.731	0.443	0.626	0.298	0.602	1.19	0.203	0.203
ATCTTTAGGTAAAGTTCAGTGAAAGATCGATAGA	2.48	1.99	2.45	1.71	1.15	1.52	0.0896	1.95
TCTTGTATATCAACAGGAGGTTAAGAAAGATCGA	0.861	0.722	0.592	0.943	1.25	1.18	0.039	0.491
ACTAACGGGTCAACGAGGTTATAGCACGCGTATA	3.41	5.03	4.5	1.94	5.17	3.81	1.03	3.56
ATCTCTAGGTAACCAAGTTCAGTGAATGCCGAAC	1.52	0.894	0.853	0.991	0.572	1.6	0.96	2.99
